# Screens (PubChem BioAssay)
# The entries come from a sample that favours hits as a whole.
# nsP2pro primary = CHIKV nsP2 protease inhibition, primary qHTS; FRET peptide cleavage, nsP2pro, fluorescence 1 h; Potency, µM (highest dose often 24.9 µM), hits mostly inhibitors; Q8JUX6; actives 1.1% (n = 31,000); AID 1964107; note: nearly all actives have a fitted effect of over 60% in size
#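 Recombinant nsP2pro (150 nM) was preincubated with compound 15 min at room temperature in 10 mM Tris-HCl pH 8.0, 0.01% Tween 20. Peptide 2 FRET substrate (2.5 uM) was then added and fluorescence read after 1 h. Seven-point series, up to 25 uM.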
# CHIKV nsP2 cell = secondary cell-based test for CHIKV nsP2 protease inhibitors; shares compounds with nsP2pro primary; cell-based CHIKV nsP2 protease reporter assay; Potency, µM (top dose mostly 51.1 µM), most hits filed as inhibitors; actives 10% (n = 450); AID 1964100; note: nearly all actives have a fitted effect of over 70% in size
# CHIKV NSP2 FL = full-length CHIKV NSP2 protease inhibition, selectivity; shares compounds with nsP2pro primary; Full-length CHIKV NSP2 protease enzymatic counterscreen; Potency, µM (highest dose often 50.7 µM), usual class: inhibitors; actives 39% (n = 410); AID 1964101; note: nearly all actives have a fitted effect of over 65% in size
# Furin counterscr = human furin inhibition, counterscreen for nsP2pro inhibitors. shares compounds with nsP2pro primary. Recombinant human furin enzymatic counterscreen, fluorogenic substrate. Potency, µM (doses to about 50.6 µM), most hits filed as inhibitors. actives 6% (n = 410)
# nsP2 NS23 pep = selectivity test for CHIKV nsP2 protease inhibitors: endogenous NS2/3 peptide; actives 34% (n = 410); Purified CHIKV nsP2 protease, endogenous NS2/3 peptide cleavage; shares compounds with nsP2pro primary; AID 1964103; Potency, µM (doses to about 51 µM), actives largely listed as inhibitors; note: nearly all actives have a fitted effect of over 55% in size
# Papain counter = selectivity counter-screen for CHIKV nsP2 protease inhibitors: papain; shares compounds with nsP2pro primary; purified papain protease activity, enzymatic inhibition; Potency, µM (series often up to 51 µM), most hits filed as inhibitors; actives 5% (n = 410)
# Target sequence (P00784 whole entry, looked up): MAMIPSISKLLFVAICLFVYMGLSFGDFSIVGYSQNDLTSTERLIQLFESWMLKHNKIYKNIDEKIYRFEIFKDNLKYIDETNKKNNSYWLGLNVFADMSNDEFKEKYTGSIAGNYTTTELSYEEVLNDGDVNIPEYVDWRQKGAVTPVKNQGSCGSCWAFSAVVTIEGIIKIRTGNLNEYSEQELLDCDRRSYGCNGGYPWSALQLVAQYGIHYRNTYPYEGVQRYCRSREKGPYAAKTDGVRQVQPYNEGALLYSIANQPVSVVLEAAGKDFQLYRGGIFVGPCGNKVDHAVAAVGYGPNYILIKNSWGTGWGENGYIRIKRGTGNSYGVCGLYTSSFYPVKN
# nsP2pro confirm = confirmation of CHIKV nsP2 protease inhibitors | Potency, µM (doses to about 25.5 µM), usual class: inhibitors | shares compounds with nsP2pro primary | CHIKV nsP2 protease enzymatic activity, qHTS | AID 1964105 | actives 43% (n = 410); note: nearly all actives have a fitted effect of over 75% in size
# HCV NS3 4A cs = HCV NS3/4A protease inhibition, counterscreen; shares compounds with nsP2pro primary; HCV NS3/4A protease biochemical counterscreen; Potency, µM (top dose mostly 50.9 µM), hits mostly inhibitors; actives 20% (n = 410); note: nearly all actives have a fitted effect of over 55% in size
# Numbers stand for hits; . = inactive; ? = inconclusive. Calls come from the whole dose curve.
SMILES,nsP2pro primary,others
CC(C)C1=NOC2(CCN([S+](=O)([O-])c3cccs3)C2)C1 (centres undefined),.,
Cc1ccc(-n2nc(C)c([C@@H]3C=C[C@@H](NCc4ccc(F)cc4)C3)c2C)cc1Cl,.,
O=[S+]1([O-])N(c2ccccc2)C[C@@H](O)[C@]12CCN(Cc1ccc(OC(F)F)cc1)C2,.,
CCC(C)/C=C(C)/C=C/C1=CC2=C(Cl)C(=O)C(C)(OC(C)=O)C(=O)C2=CO1 (centres undefined),?,CHIKV nsP2 cell=.;CHIKV NSP2 FL=?;Furin counterscr=.;nsP2 NS23 pep=?;Papain counter=?;nsP2pro confirm=?;HCV NS3 4A cs=.
O=C(c1ccc2ncccc2c1)N1CCOC(c2ccc(Cl)c(Cl)c2)C1 (centres undefined),.,
C=C1[C@@H]2CC[C@@]3(C)[C@H](c4ccoc4)OC(=O)C[C@]13O[C@H]1CC(=O)C(C)(C)[C@H](C(OC(C)=O)C(=O)OC)[C@]12C (some centres undefined),.,
CC(=O)CCC1C(=O)N(c2ccccc2)N(c2ccccc2)C1=O,.,
Cc1cc(C)nc(NC(=S)N2CCN(c3cccc4cnccc34)CC2)c1,.,
O=C([C@@H]1C[C@H](F)CN1C(=O)c1ccc(Cl)cc1)N1CCCCC1,.,
Cc1sc(NC(=O)Cc2ccc3c(c2)OCO3)nc1-c1ccc2c(c1)CCN2C,.,
COCCNC(=O)c1cc(-c2ccccc2OC)c2cccn2n1,.,
Cc1cccc(C(=O)Nc2ccc(N3CCN(c4ccc(F)cc4)CC3)c(C(=O)O)c2)c1,?,CHIKV nsP2 cell=.;CHIKV NSP2 FL=7.3µM;Furin counterscr=.;nsP2 NS23 pep=16µM;Papain counter=.;nsP2pro confirm=9µM;HCV NS3 4A cs=4.1µM
CC(C)=CCCC1(C)C=Cc2c(O)c3c(c(CC=C(C)C)c2O1)OC12C(=CC4CC1C(C)(C)OC2(C/C=C(/C)C(=O)O)C4=O)C3=O (centres undefined),?,CHIKV nsP2 cell=?;CHIKV NSP2 FL=.;Furin counterscr=.;nsP2 NS23 pep=?;Papain counter=.;nsP2pro confirm=?;HCV NS3 4A cs=.
CC1=C(c2ccc(C)c(C)c2)S(=O)(=O)N=C1N1CCC(C(=O)NCc2ccc(Cl)cc2)CC1,.,
Cc1cc(-c2cnc(Nc3ccc(F)cc3)c3c2CCO3)ccn1,.,
CO/N=C(\C(=O)N[C@@H]1C(=O)N2C(C(=O)O)=C(CSc3cnns3)CS[C@H]12)c1csc(N)n1,.,
Brc1ccc(CN2CCc3nc(Nc4ccccc4)ncc3C2)s1,?,CHIKV nsP2 cell=.;CHIKV NSP2 FL=.;Furin counterscr=.;nsP2 NS23 pep=.;Papain counter=.;nsP2pro confirm=.;HCV NS3 4A cs=.
COc1cccc(Nc2ccnc(-c3nnc(C)n3C3CCCCC3)c2)c1,.,
CC1CC(=O)[C@]2(O)C(C(=O)OCCc3ccc(O)c(O)c3)=CO[C@@H](O[C@@H]3O[C@H](CO)[C@@H](O)[C@H](O)[C@H]3O)[C@H]12 (some centres undefined),3.8µM,CHIKV nsP2 cell=.;CHIKV NSP2 FL=.;Furin counterscr=.;nsP2 NS23 pep=.;Papain counter=.;nsP2pro confirm=?;HCV NS3 4A cs=4µM
CC(=O)NCC(=O)O,.,
COC1(C(=O)N[C@@H](C)c2ccc(-n3cc(F)cn3)nc2)CCC(c2nc(C)cc(Nc3cc(C)[nH]n3)n2)CC1 (some centres undefined),.,
O=C1N/C(=C\c2ccco2)C(=O)N1Cc1ccc(F)cc1,.,
Cc1cnc(NC(=O)c2ccc(-c3cccc([N+](=O)[O-])c3)o2)s1,.,
CCOC(=O)N1CCN(Cc2nc3cc(NC(=O)c4cccc(C)c4)ccc3n2C(C)C)CC1,.,
O=C(c1ccc(Cl)nc1)N1CCC2(CC1)CCN(Cc1cccs1)c1ccccc1O2,.,
SMILES,nsP2pro primary,others
Cc1oc2c(c1C(=O)N1CCN(C3CCCC3)CC1)CN(Cc1cccc(F)c1)CC2,.,
[2H]C([2H])([2H])C(O)(CCO[C@@H](C)[C@H]1CC[C@H]2/C(=C/C=C3\C[C@@H](O)C[C@H](O)C3=C)CCC[C@]12C)C([2H])([2H])[2H],.,
COc1ccc(-c2csc(NC(=O)[C@H]3CCCCN3S(=O)(=O)c3ccc(C)cc3)n2)cc1,.,
Cc1nc(-c2ccc(CNC(=O)CN3CCN(c4ncccn4)CC3)cc2)no1,.,
Cc1ccc(-c2cc(C(=O)Nc3ccccc3)c3ccccc3n2)cc1C,.,
Cc1ccc(S(=O)(=O)Nc2cnccc2C(=O)Nc2nc(-c3ccc(Cl)cc3)cs2)cc1,.,
CC(=O)SCC(=O)c1ccc(NS(=O)(=O)c2ccc(OCCCN(C)C)cc2)nc1,.,
C=C(C(=O)O[C@H]1C/C(C)=C/CC/C(CO)=C/[C@H]2OC(=O)C(=C)[C@H]12)C(O)CO (some centres undefined),5.4µM,CHIKV nsP2 cell=?;CHIKV NSP2 FL=10µM;Furin counterscr=.;nsP2 NS23 pep=?;Papain counter=.;nsP2pro confirm=4.4µM;HCV NS3 4A cs=.
Cc1cc(C)cc(C(=O)Nc2cc(C(F)(F)F)ccc2N2CCN(c3ccccc3)CC2)c1,.,
